# Measured values from PubChem BioAssay (NCI).
# The panel holds about 83,000 compounds, 20% with a hit somewhere; the sample as a whole holds those more often.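 Percent growth is the endpoint: 0 to 100 indicates growth inhibition (40 means 60% inhibition), 0 means no net growth, and negative values indicate cell death.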 Unmarked numbers belong to inactive results. Calls of active or inactive are those of the source. How the source made its calls: active means growth percent below 10; inactive means the rest.
# How the values were obtained:
# Assay in all cases: NCI-60 one-dose screen, 48 h (100 = growth as untreated, 0 = no growth, -100 = all killed)
# Details in all cases: 10 µM unless noted
# T-47D breast = test system: T-47D breast
# MDA-MB-435 melanoma = test system: MDA-MB-435 melanoma
# SW-620 colon = test system: SW-620 colon
# MCF7 breast = test system: MCF7 breast
# HCT-116 colon = test system: HCT-116 colon
# HCC-2998 colon = test system: HCC-2998 colon
# KM12 colon = test system: KM12 colon
SMILES,growth (T-47D breast),growth (MDA-MB-435 melanoma),growth (SW-620 colon),growth (MCF7 breast),growth (HCT-116 colon),growth (HCC-2998 colon),growth (KM12 colon)
COc1ccc(/C=C2/C(=O)NC(SCC(=O)N3CCN(c4cc5c(cc4F)c(=O)c(C(=O)O)cn5C4CC4)CC3)=NC2N)cc1OC (stereo not drawn),110%,104%,105%,98%,105%,99.7%,106%
CC(C)(C)c1[nH]nc2c1C(c1cc3ccccc3[nH]c1=O)Nc1cc(C(=O)Nc3ccc(Cl)cc3)ccc1N2 (stereo not drawn),40%,35.4%,66.3%,27.8%,45.6%,86.3%,50.2%
C/C(=C\c1ccc(OCC(=O)O)c(Cl)c1Cl)[N+](=O)[O-],100%,106%,114%,103%,109%,97.1%,104%
OCc1ncc(-c2ccccc2)s1,89.8%,108%,106%,102%,89.5%,79.6%,103%
O=c1ccn(-c2ncnc3nc[nH]c23)cc1,84%,102%,96%,88%,96.5%,106%,91.8%
Cc1nc2cncc(C#Cc3cncc(C(=O)Nc4ccc(CN5CCN(C)CC5)c(C(F)(F)F)c4)c3)c2nc1C,26.6%,-1.99% (active),1.45% (active),19%,5.45% (active),30.7%,3.08% (active)
COc1cc(/C=C/C(=O)c2ccc(Nc3ncnc4cc(OC)c(OC)cc34)cc2)cc(OC)c1,100%,51.8%,109%,73%,30.8%,106%,82.9%
NC(N)=Nc1nc2ccccc2o1,98.3%,122%,95.7%,96.8%,95.5%,82.5%,95.9%
Cn1cnc2c(N3CCN(C(=O)OCc4ccc5c(Cl)cc(Cl)c(O)c5n4)CC3)nc(Cl)nc21,61%,67.5%,85.9%,73%,53.1%,94.1%,56.9%
O=c1[nH]c2ccc(Br)cc2c2c1C(c1ccc(Cl)cc1)c1c(ncn3nc(-c4ccco4)nc13)O2 (stereo not drawn),60.9%,85.2%,73.6%,68.7%,67.5%,86.6%,94.5%
O=C1NC(=C(Cl)Cl)/C(=N/S(=O)(=O)N2CCC(C3(C(F)(F)F)N=N3)CC2)N1,47.5%,70.7%,-36.4% (active),74.6%,95.4%,60.5%,93.7%
COc1ccc(S(=O)(=O)n2ccc(-c3ccc4c(c3)CCC(C)(C)O4)n2)cc1OC,43.7%,79.6%,79.9%,64.3%,61.5%,78.9%,71.4%
CC(C)(C)n1cc(-c2ccnc(NCCCNS(=O)(=O)c3ccc(Br)cc3)c2)c(-c2cccc(O)c2)n1,29.9%,39%,7.75% (active),7.27% (active),22.6%,-56.1% (active),1.78% (active)
Cc1ccc(Nc2nnc(-c3ccc(Cl)cc3)o2)c(C)c1,75.6%,6.82% (active),56.5%,56.9%,83.9%,84.8%,65.7%
Cc1ccc(Cc2c(C=O)nc(N)[nH]c2=O)c2ccccc12,95.5%,107%,103%,103%,88.2%,101%,102%
O=C(Nc1ccncc1)C(=O)c1cn(S(=O)(=O)c2ccc(Oc3ccccc3)cc2)c2ccccc12,66.4%,94.1%,94.2%,94.3%,87.9%,81.5%,99.1%
CN1CCN(Cc2ccc(NC(=O)c3cncc(C#Cc4cnc(N)c5ccncc45)c3)cc2C(F)(F)F)CC1,43.2%,9.96% (active),3.27% (active),35.6%,8.86% (active),33%,9.68% (active)
CC(=O)Nc1ccc(/C=C/C(=O)c2ccccc2)cc1,73.9%,114%,53.2%,56.4%,77%,113%,46.6%

SMILES,growth (T-47D breast),growth (MDA-MB-435 melanoma),growth (SW-620 colon),growth (MCF7 breast),growth (HCT-116 colon),growth (HCC-2998 colon),growth (KM12 colon)
CN1CCN(Cc2ccc(NC(=O)c3cncc(C#Cc4cnc(N)c5cnccc45)c3)cc2C(F)(F)F)CC1,22.8%,-9.64% (active),-10.9% (active),25.3%,0.743% (active),19.9%,3.81% (active)
O=[N+]([O-])c1cnc(Sc2ccncn2)s1,-13.9% (active),27.2%,-80.9% (active),31.5%,-48.5% (active),6.85% (active),75.9%
O=C(NCCNc1nccc(-n2ccc3cccnc32)n1)c1ccc(C(F)(F)F)cc1,102%,99.9%,103%,95.6%,100%,120%,100%
Cc1nn(-c2ccc([N+](=O)[O-])cc2)c2ncnc(NCCc3ccccc3)c12,93%,94.9%,99.4%,93.1%,92.5%,101%,96.1%
c1cc(C2=N[C@@H]3c4ccccc4C[C@@H]3O2)nc(C2=N[C@@H]3c4ccccc4C[C@@H]3O2)c1,101%,104%,107%,88.1%,103%,104%,103%
c1ccc(-c2nnc(-c3ccccn3)s2)nc1,33.9%,105%,99.8%,28.6%,86.8%,46.2%,97.3%
CC12CCC3C4(C)COC(c5ccco5)OC4CCC3(C)C1CC(C1=CCOC1=O)O2 (stereo not drawn),101%,103%,107%,98.9%,104%,105%,103%
CC(C)c1ccc2occ(C=C3C(=O)NC(=O)NC3=O)c(=O)c2c1,83.5%,105%,91.6%,80.8%,76.5%,93.7%,117%
CC(=O)Nc1ccc(S(=O)(=O)n2ccc(-c3ccc4c(c3)CCC(C)(C)O4)n2)cc1,31.1%,67.3%,82.5%,66.2%,29.9%,83.3%,67.4%
C1=Cc2ccccc2N(c2nnc(-c3ccccc3)o2)c2ccccc21,100%,87.9%,99.9%,87.6%,66.6%,121%,92.3%
CC12CCCC(CC(=O)c3[nH]c4ccccc4c31)C2 (stereo not drawn),24.1%,-46.9% (active),22.2%,21.1%,22.7%,43.5%,26.7%
CC(C)(C)n1cc(-c2ccnc(NCCCNS(=O)(=O)c3ccc(F)cc3)c2)c(-c2cccc(O)c2)n1,31.2%,58.6%,8.4% (active),16.7%,32%,9.22% (active),28.2%
Cc1ccc(S(=O)(=O)NCCNc2cc(-c3cn(C(C)(C)C)nc3-c3cccc(O)c3)ccn2)cc1,45.1%,78.1%,39.7%,41.6%,62.1%,43%,65.1%
C=C1CCC2C(C)(CO)C(O)CCC2(C)C1CC(NCc1ccccc1)C1=CCOC1=O (stereo not drawn),97.7%,106%,97.3%,89.8%,99.8%,108%,104%
O=[N+]([O-])c1ccc(/C=C/C2(CCl)OCCO2)cc1,95.1%,–,86.5%,106%,61.3%,98.5%,104%
CCN(CC)CCC(CNc1ccnc2cc(Cl)ccc12)c1ccccc1 (stereo not drawn),71%,-2.6% (active),62.3%,26.3%,28.3%,68.2%,84.1%
C=C1CCC2C3(C)COC(C)(C)OC3CCC2(C)C1C/C=C1/C(=O)OCC1Oc1ccccc1OC (stereo not drawn),54.3%,68.6%,–,30.2%,73.3%,122%,97.9%
